The source of these data is the supplement of paper PMC10849652.

The full data set covers some 8,800 targets. This sample favours those with a hit. About 0.5% of all pairs of compound and target were hits.

UniProt P10124, sequence (P10124 whole entry, looked up): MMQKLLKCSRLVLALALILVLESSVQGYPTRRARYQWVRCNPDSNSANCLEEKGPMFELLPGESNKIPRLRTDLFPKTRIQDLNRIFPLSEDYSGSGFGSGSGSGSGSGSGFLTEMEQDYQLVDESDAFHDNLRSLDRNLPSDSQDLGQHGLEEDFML
UniProt Q15022, sequence (Q15022 whole entry, looked up): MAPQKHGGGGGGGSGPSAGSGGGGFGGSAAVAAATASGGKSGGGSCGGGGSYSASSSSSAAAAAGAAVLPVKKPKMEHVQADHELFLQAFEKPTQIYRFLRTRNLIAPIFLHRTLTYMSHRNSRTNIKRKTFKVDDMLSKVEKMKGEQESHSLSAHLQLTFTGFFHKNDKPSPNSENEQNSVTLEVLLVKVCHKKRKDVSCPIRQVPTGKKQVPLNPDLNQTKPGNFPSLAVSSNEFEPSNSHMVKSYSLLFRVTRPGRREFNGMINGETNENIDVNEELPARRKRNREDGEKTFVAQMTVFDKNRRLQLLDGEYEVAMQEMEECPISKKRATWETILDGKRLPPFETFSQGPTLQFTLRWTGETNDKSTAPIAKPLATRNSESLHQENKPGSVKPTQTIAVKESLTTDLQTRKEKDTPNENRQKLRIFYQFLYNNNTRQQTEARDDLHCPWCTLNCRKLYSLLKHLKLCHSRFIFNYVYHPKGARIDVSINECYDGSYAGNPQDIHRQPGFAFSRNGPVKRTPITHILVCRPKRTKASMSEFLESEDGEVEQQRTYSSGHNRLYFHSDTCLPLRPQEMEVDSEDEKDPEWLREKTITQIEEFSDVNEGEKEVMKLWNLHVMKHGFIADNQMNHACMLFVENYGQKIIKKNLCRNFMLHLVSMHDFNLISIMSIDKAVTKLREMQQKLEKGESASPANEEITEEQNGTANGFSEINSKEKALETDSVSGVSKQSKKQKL
UniProt Q13395, sequence (Q13395 whole entry, looked up): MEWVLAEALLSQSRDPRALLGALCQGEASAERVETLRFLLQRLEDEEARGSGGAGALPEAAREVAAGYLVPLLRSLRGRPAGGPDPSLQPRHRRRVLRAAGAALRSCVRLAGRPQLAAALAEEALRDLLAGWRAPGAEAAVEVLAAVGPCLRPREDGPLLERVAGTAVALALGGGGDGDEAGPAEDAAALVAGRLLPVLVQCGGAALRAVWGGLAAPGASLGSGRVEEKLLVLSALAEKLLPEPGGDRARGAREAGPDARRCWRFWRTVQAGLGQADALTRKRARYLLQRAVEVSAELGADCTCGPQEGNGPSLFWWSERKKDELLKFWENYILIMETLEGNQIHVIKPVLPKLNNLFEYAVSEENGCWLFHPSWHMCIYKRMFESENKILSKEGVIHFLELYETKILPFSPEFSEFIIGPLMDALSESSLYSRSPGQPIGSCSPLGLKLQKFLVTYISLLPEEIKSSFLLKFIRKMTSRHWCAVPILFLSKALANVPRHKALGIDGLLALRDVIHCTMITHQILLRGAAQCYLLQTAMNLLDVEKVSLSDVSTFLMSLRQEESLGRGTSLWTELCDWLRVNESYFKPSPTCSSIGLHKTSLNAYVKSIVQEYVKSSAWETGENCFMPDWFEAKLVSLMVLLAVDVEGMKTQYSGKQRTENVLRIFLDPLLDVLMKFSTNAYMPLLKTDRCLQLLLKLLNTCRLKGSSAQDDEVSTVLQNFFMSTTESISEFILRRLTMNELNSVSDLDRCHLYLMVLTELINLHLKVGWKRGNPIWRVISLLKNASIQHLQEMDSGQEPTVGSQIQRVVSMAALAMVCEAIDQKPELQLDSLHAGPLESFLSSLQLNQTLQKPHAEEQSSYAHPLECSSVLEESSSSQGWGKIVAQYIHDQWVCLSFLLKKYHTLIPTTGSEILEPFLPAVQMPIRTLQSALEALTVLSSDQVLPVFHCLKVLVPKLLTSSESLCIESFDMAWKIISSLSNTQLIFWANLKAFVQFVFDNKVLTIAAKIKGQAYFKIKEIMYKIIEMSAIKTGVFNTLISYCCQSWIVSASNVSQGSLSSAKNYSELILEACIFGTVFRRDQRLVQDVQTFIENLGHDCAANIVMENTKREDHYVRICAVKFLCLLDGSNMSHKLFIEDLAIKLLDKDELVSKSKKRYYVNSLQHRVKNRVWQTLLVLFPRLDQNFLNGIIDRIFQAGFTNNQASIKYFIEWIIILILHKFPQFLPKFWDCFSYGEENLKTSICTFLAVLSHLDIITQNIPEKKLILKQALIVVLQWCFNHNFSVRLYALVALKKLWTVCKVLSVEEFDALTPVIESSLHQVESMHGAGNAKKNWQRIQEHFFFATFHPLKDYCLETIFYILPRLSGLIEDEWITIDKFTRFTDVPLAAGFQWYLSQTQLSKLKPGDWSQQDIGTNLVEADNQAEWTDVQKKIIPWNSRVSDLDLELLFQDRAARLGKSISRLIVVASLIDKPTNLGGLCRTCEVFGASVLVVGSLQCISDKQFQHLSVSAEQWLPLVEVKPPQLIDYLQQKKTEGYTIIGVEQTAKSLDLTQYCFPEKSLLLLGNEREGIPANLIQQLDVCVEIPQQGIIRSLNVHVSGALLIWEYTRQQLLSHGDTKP
UniProt O60225, sequence (O60225 whole entry, looked up): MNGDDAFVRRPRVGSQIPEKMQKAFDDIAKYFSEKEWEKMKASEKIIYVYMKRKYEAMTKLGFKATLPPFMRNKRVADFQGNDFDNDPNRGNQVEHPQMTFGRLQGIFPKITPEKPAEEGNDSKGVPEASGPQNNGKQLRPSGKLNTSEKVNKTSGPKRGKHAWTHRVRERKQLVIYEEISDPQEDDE
UniProt Q9BXP5, sequence (Q9BXP5 whole entry, looked up): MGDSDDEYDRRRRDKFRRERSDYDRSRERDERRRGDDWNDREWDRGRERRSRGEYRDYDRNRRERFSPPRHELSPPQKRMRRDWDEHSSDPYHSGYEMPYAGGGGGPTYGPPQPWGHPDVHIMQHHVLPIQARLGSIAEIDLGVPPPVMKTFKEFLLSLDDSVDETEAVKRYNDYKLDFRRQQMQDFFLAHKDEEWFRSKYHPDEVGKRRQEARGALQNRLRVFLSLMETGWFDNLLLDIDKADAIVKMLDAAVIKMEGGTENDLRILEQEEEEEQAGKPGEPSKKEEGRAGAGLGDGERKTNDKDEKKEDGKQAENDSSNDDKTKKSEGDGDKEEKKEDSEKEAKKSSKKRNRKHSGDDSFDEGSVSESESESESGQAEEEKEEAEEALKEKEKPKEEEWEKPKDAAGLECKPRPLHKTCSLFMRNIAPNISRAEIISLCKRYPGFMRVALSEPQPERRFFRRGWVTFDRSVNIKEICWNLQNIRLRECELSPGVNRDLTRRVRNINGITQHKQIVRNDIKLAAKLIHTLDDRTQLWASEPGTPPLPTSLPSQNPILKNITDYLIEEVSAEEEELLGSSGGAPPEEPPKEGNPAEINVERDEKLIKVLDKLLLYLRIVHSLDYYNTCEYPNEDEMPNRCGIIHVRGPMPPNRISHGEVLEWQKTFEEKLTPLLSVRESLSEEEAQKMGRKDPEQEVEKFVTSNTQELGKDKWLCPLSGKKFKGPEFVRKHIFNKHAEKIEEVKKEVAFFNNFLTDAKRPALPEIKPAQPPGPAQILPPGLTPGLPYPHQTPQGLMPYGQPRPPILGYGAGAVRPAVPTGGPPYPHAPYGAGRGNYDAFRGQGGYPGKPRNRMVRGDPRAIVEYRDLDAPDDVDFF
UniProt Q8NDV3, sequence (Q8NDV3 whole entry, looked up): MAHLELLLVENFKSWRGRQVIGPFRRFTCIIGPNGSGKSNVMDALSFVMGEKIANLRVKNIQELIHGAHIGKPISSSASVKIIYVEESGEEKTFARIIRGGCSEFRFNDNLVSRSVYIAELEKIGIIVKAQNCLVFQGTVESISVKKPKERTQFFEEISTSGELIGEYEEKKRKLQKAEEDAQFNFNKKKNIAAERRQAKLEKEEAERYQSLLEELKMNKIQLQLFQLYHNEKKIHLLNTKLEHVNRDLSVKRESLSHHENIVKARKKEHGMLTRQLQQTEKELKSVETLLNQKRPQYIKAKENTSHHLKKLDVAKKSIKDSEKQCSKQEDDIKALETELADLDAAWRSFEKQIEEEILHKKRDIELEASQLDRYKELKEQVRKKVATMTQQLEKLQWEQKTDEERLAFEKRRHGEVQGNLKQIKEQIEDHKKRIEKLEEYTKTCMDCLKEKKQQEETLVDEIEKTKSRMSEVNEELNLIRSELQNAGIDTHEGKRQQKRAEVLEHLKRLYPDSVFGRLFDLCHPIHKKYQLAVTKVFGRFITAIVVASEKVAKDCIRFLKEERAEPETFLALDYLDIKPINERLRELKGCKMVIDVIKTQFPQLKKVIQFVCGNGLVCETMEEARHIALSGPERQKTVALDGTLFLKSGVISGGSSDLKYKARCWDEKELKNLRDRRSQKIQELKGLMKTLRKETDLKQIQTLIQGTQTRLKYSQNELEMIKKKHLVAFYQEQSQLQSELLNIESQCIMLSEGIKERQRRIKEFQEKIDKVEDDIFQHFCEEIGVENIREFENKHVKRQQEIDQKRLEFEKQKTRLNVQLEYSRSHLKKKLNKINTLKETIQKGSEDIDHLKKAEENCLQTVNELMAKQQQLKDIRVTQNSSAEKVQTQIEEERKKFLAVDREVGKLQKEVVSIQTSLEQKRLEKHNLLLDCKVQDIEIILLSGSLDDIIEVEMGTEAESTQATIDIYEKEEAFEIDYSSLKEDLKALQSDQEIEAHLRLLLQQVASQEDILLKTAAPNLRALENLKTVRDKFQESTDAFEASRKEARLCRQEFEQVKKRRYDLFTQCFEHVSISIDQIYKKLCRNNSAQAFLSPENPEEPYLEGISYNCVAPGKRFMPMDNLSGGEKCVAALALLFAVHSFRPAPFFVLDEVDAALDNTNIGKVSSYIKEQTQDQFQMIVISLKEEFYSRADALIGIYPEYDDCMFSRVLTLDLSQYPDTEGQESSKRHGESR
UniProt Q9NZ72, sequence (Q9NZ72 whole entry, looked up): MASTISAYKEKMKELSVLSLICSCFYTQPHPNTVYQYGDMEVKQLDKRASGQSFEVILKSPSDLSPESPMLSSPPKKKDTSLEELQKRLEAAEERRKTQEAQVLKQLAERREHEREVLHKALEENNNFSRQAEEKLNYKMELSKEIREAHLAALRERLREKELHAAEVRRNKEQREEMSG

Compound in one assay: CCCS(=O)(=O)Nc1ccc(F)c(C(=O)c2c[nH]c3ncc(-c4ccc(Cl)cc4)cc23)c1F [vemurafenib]
Description: log2 fold change, soluble protein after heating vs DMSO (PISA); higher = thermal stabilisation; K562 lysate, 10 uM; active = over 0.2 and 3.5 SD of the protein, either way, in both replicates (recomputed). Summed up:
(§1)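 Values give the log-two fold change in thermal stability against solvent controls, from duplicates. Crude K562 extract at 1 mg/mL protein, made by dounce homogenisation in PBS pH 7.4 with 1 mM MgCl2, was treated with 10 μM compound for 30 min. After 3 min heating across 48°C-58°C, aliquots were pooled, adjusted to 0.5% NP-40 at 4°C and centrifuged at 21,000xg for 90 min. The supernatant was measured by TMTpro 16plex LC-MS/MS with channel sums equalised.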
Consider SMC1B isoform 3 (UniProt Q8NDV3), for which the log2 fold change is 0.149 (inactive). Same read-out and setting: the same measure for TARBP1 (UniProt Q13395): 0.019 (inactive); for SSX5 isoform 2 (UniProt O60225): 0.143 (inactive); for SRRT (UniProt Q9BXP5): 0.012 (inactive). The same measure, in the same setting: the value for SOX5 (UniProt P35711) was 0.141 (inactive); that for SYK (UniProt P43405) was 0.184 (inactive); that for SUZ12 (UniProt Q15022) was 0.012 (inactive). On the same count and under the same terms, the same measure for SRGN (UniProt P10124): 0.177 (inactive).

Compound in another assay: CCCS(=O)(=O)Nc1ccc(F)c(C(=O)c2c[nH]c3ncc(Cl)cc23)c1F
Described as above. Summed up: as §1
For SORBS3 (UniProt O60504), the log2 fold change is 0.067 (inactive).

As for SF3B6 (UniProt Q9Y3B4), the log2 fold change is -0.003 (inactive). Same read-out and setting: the same measure for TAF1B (UniProt Q53T94): -0.217 (inactive). The same measure, in the same setting: the same measure for SH3GL1 (UniProt Q99961): -0.01 (inactive); for SLC25A38 (UniProt Q96DW6): 0.013 (inactive); for SLC30A6 isoform 2 (UniProt Q6NXT4): 0.018 (inactive). On the same count and under the same terms, the same measure for SMYD3 (UniProt Q9H7B4): 0.013 (inactive); for SIX5 (UniProt Q8N196): 0.031 (inactive).

On to SSBP3 (UniProt Q9BWW4), for which the log2 fold change is -0.033 (inactive). For the target SNRPD2 (UniProt P62316), the log2 fold change is -0.019 (inactive). SNUPN (UniProt O95149): the log2 fold change was 0.007 (inactive). Regarding SLC39A11 (UniProt Q8N1S5), the log2 fold change is 0.073 (inactive). On to STN1 (UniProt Q9H668), for which the log2 fold change is -0.389 (inactive). Same read-out and setting: the same measure for SRSF9 (UniProt Q13242): 0.009 (inactive); for SMIM12 (UniProt Q96EX1): 0.024 (inactive); for SZT2 (UniProt Q5T011): -0.032 (inactive).

With STMN3 (UniProt Q9NZ72), the log2 fold change was -0.006 (inactive). With SLC25A44 (UniProt Q96H78), the log2 fold change was 0.015 (inactive). Regarding SYNE2 isoform 2 (UniProt Q8WXH0), the log2 fold change was 0.005 (inactive).

Take STK3 isoform 2 (UniProt Q13188): the log2 fold change was 0.04 (inactive). Still for that read-out and setting: the value for SPPL2A (UniProt Q8TCT8) was 0.023 (inactive); that for SURF2 (UniProt Q15527) was -0.002 (inactive); that for SPC25 (UniProt Q9HBM1) was -0.008 (inactive).

Take SH3BP2 isoform 4 (UniProt P78314): the log2 fold change is -0.017 (inactive). Still for that read-out and setting: the value for SMC1B isoform 3 (UniProt Q8NDV3) was 0.002 (inactive); that for TARBP1 (UniProt Q13395) was -0.004 (inactive); that for SSX5 isoform 2 (UniProt O60225) was 0.062 (inactive). The same measure, in the same setting: the same measure for SRRT (UniProt Q9BXP5): 0.012 (inactive); for SMIM1 (UniProt B2RUZ4): 0.013 (inactive); for SOX5 (UniProt P35711): 0.175 (inactive). As for SYK (UniProt P43405), the log2 fold change was 0.065 (inactive).

For the target SUZ12 (UniProt Q15022), the log2 fold change was 0.022 (inactive). On the same count and under the same terms, the same measure for SRGN (UniProt P10124): 0.093 (inactive).
